# Screen size: about 2,000 compounds; about 110 (5.5%) showed an effect of 50% or more. The list comes from a sample in which strong results are over-represented; it also holds similar structures and randomly drawn compounds. Residues, ends and D or L forms follow the SMILES beside them. *: point of attachment. pNA = O=[N+]([O-])c1ccc(N*)cc1; Boc = CC(C)(C)OC(=O)*
# Molecular target: Genome polyprotein (dengue virus type 2) (UniProt P29990)
# [1] = Thailand/16681/1984, Concentration 25.0 uM, Number of replicates 1.0
smiles,measurement,setting,value
CC(C)Nc1nc2cc(NCc3cccc(C(N)=O)c3)ccc2[nH]1,inhibition,"Thailand/16681/1984, Concentration 49.5 uM, Number of replicates 2.0, Standard deviation 0.023235641877752903 %",-0.517%
same,inhibition,"Thailand/16681/1984, Concentration 99.01 uM, Number of replicates 2.0, Standard deviation 0.06423980503181957 %",1.24%
same,inhibition,"Thailand/16681/1984, Concentration 198.0 uM, Number of replicates 2.0, Standard deviation 0.8255495407458023 %",3.31%
CSCC[C@H](NC(=O)OC(C)(C)C)C(=O)N1CCC[C@H]1C(=O)Nc1ccc([N+](=O)[O-])cc1 (Boc-Met-Pro-pNA),inhibition,"Thailand/16681/1984, Concentration 49.5 uM, Number of replicates 2.0, Standard deviation 0.6934296230825803 %",10.3%
same,inhibition,"Thailand/16681/1984, Concentration 99.01 uM, Number of replicates 2.0, Standard deviation 0.4989876662884813 %",17.1%
same,inhibition,"Thailand/16681/1984, Concentration 198.0 uM, Number of replicates 2.0, Standard deviation 0.32485037523299065 %",29.3%
CNC(=O)C1CCC(Nc2nc(Cl)cc3c(F)cccc23)CC1 (stereo unspecified),inhibition,"Thailand/16681/1984, Concentration 49.95 uM, Number of replicates 2.0, Standard deviation 5.365912193998162 %",-9.93%
C[C@@H](NC(=O)C1CCN(c2ccc(C=O)cc2)CC1)c1ccc2ccccc2c1,inhibition,[1],1.94%
Cc1nn(C)nc1-c1nn(C)cc1NC(=O)c1ccccc1C(F)(F)F,inhibition,"Thailand/16681/1984, Concentration 49.5 uM, Number of replicates 2.0, Standard deviation 2.7709187614774393 %",-3.06%
same,inhibition,"Thailand/16681/1984, Concentration 99.01 uM, Number of replicates 2.0, Standard deviation 2.812620033505876 %",-2.31%
same,inhibition,"Thailand/16681/1984, Concentration 198.0 uM, Number of replicates 2.0, Standard deviation 2.009504923047635 %",-2.5%
O=Cc1ccc(N2CCC(C(=O)N3CCCCC[C@H]3c3ccco3)CC2)cc1,inhibition,[1],13.4%
Cn1oc(C(=O)Nc2cc(Cl)cc(C(=O)NC(C)(C)CO)c2)cc1=O,inhibition,"Thailand/16681/1984, Concentration 49.5 uM, Number of replicates 2.0, Standard deviation 0.8141956117621647 %",-0.341%
same,inhibition,"Thailand/16681/1984, Concentration 99.01 uM, Number of replicates 2.0, Standard deviation 1.5201786631370027 %",0.297%
same,inhibition,"Thailand/16681/1984, Concentration 198.0 uM, Number of replicates 2.0, Standard deviation 2.6564108106217375 %",1.39%
C[C@@H](O)CNC(=O)c1cc(Cl)ccc1NS(=O)(=O)c1ccc(Oc2ccccc2Cl)cc1,inhibition,"Thailand/16681/1984, Concentration 49.5 uM, Number of replicates 2.0, Standard deviation 1.4145601780552486 %",30.4%
same,inhibition,"Thailand/16681/1984, Concentration 99.01 uM, Number of replicates 2.0, Standard deviation 0.06674442365142796 %",75.7%
same,inhibition,"Thailand/16681/1984, Concentration 198.0 uM, Number of replicates 2.0, Standard deviation 0.019135343573522066 %",67%
O=Cc1ccc(N2CCC(C(=O)Nc3ncc(C(F)(F)F)cc3Cl)CC2)cc1,inhibition,[1],11.8%
Cc1cc(CO)c2cccc(NCc3ccc(C(N)=O)cc3)c2n1,inhibition,"Thailand/16681/1984, Concentration 49.95 uM, Number of replicates 2.0, Standard deviation 1.5291755401543807 %",1.6%
same,inhibition,"Thailand/16681/1984, Concentration 99.9 uM, Number of replicates 2.0, Standard deviation 0.4954793626184345 %",6.67%
Cc1cc(CO)c2cccc(NCc3ccc(S(N)(=O)=O)cc3)c2n1,inhibition,"Thailand/16681/1984, Concentration 49.95 uM, Number of replicates 2.0, Standard deviation 1.2377055953825635 %",8.26%
same,inhibition,"Thailand/16681/1984, Concentration 99.9 uM, Number of replicates 2.0, Standard deviation 1.691711110367126 %",17.2%
Cc1cc(N)cc(CNc2cccc3c(CO)cc(C)nc23)c1,inhibition,"Thailand/16681/1984, Concentration 49.95 uM, Number of replicates 2.0, Standard deviation 2.268676515546947 %",34.9%
same,inhibition,"Thailand/16681/1984, Concentration 99.9 uM, Number of replicates 2.0, Standard deviation 1.0884002159453274 %",63.5%
Cc1cc(CO)c2cccc(Cc3cccc(C(=O)NCc4ccc(C(N)=O)cc4)c3)c2n1,inhibition,"Thailand/16681/1984, Concentration 49.95 uM, Number of replicates 2.0, Standard deviation 1.5788782649320652 %",-6.46%
same,inhibition,"Thailand/16681/1984, Concentration 99.9 uM, Number of replicates 2.0, Standard deviation 2.3363374645660926 %",-3.45%
Cc1cc(CO)c2cccc(CC(=O)NCC(N)=O)c2n1,inhibition,"Thailand/16681/1984, Concentration 49.95 uM, Number of replicates 2.0, Standard deviation 1.3653333333441007 %",-7.85%
same,inhibition,"Thailand/16681/1984, Concentration 99.9 uM, Number of replicates 2.0, Standard deviation 0.5261932884148693 %",-6.61%
Cc1cc(CO)c2cccc(Cc3cccc(C(=O)NCc4c(C)noc4C)c3)c2n1,inhibition,"Thailand/16681/1984, Concentration 49.95 uM, Number of replicates 2.0, Standard deviation 0.7006856245222158 %",1.58%
same,inhibition,"Thailand/16681/1984, Concentration 99.9 uM, Number of replicates 2.0, Standard deviation 0.008623919554905093 %",5.27%
Cc1cc(N)cc(CNC(=O)c2cccc(Cc3cccc4c(CO)cc(C)nc34)c2)c1,inhibition,"Thailand/16681/1984, Concentration 49.95 uM, Number of replicates 2.0, Standard deviation 0.2659014326821377 %",29.9%
same,inhibition,"Thailand/16681/1984, Concentration 99.9 uM, Number of replicates 2.0, Standard deviation 1.3431613936290656 %",54.9%
Cc1cc(CO)c2cccc(CC(=O)NCCc3ncc[nH]3)c2n1,inhibition,"Thailand/16681/1984, Concentration 49.95 uM, Number of replicates 2.0, Standard deviation 0.7345959673097169 %",39.1%
same,inhibition,"Thailand/16681/1984, Concentration 99.9 uM, Number of replicates 2.0, Standard deviation 0.015925439590932376 %",77.7%
Cc1cc(CO)c2cccc(CC(=O)NCc3ccc(C(N)=O)cc3)c2n1,inhibition,"Thailand/16681/1984, Concentration 49.95 uM, Number of replicates 2.0, Standard deviation 0.824600056542549 %",-4.43%
same,inhibition,"Thailand/16681/1984, Concentration 99.9 uM, Number of replicates 2.0, Standard deviation 0.5940444883081935 %",2.19%
Cc1cc(CO)c2cccc(Cc3cccc(C(=O)NCCc4ncc[nH]4)c3)c2n1,inhibition,"Thailand/16681/1984, Concentration 49.95 uM, Number of replicates 2.0, Standard deviation 2.0725920117726813 %",-4.03%
same,inhibition,"Thailand/16681/1984, Concentration 99.9 uM, Number of replicates 2.0, Standard deviation 0.8997522707097182 %",1.59%
Cc1cc(N)cc(CNC(=O)Cc2cccc3c(CO)cc(C)nc23)c1,inhibition,"Thailand/16681/1984, Concentration 49.95 uM, Number of replicates 2.0, Standard deviation 0.21775017554498763 %",39.7%
same,inhibition,"Thailand/16681/1984, Concentration 99.9 uM, Number of replicates 2.0, Standard deviation 1.7887257377938661 %",61.7%
Cc1cc(CO)c2cccc(Cc3ccccc3C(=O)NCCc3ncc[nH]3)c2n1,inhibition,"Thailand/16681/1984, Concentration 49.95 uM, Number of replicates 2.0, Standard deviation 0.3032711887954129 %",14.1%
same,inhibition,"Thailand/16681/1984, Concentration 99.9 uM, Number of replicates 2.0, Standard deviation 0.18110062477906652 %",34.2%
CSCC[C@H](NC(=O)OC(C)(C)C)C(=O)N1CCC[C@H]1C(=O)Nc1ccc(CN)cc1,inhibition,"Thailand/16681/1984, Concentration 49.5 uM, Number of replicates 2.0, Standard deviation 0.5873455681071067 %",0.345%
same,inhibition,"Thailand/16681/1984, Concentration 99.01 uM, Number of replicates 2.0, Standard deviation 0.9875045381203101 %",1.56%
same,inhibition,"Thailand/16681/1984, Concentration 198.0 uM, Number of replicates 2.0, Standard deviation 0.49996007837732465 %",2.5%

# Source: ChEMBL document CHEMBL5606460, “ASAP - DENV-2 NS2B-NS3 protease fluorescence single point” (2024)
